A549 tox – Nrf2 qHTS screen for inhibitors: counterscreen for cytotoxicity; Potency, µM (titrated, usually from 46 µM), inactives show at the highest dose activity change, negative = cytotoxicity, actives largely listed as inhibitors; A549 ARE-Fluc cells, CellTiter-Fluor viability, 18-24 h; actives 0.16% (n = 390,000); also: potency is read from the fitted curve at half-maximal effect; % is scaled to controls: 0 for no effect and ±100 for the full control effect
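A549 ARE_Fluc cells in 5% FBS OPTI-MEM were exposed to compounds in concentration-response for 18-24 h at 37 deg C. Viability was read by CellTiter-Fluor fluorescence (Ex 405/Em 525) after 30 min, before the luciferase read.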
p53 reactivator – qHTS assay for re-activators of p53 using a Luc reporter; AID 504706, 2011; actives 0.063% (n = 320,000); H1299 p53-A138V BP100-luciferase reporter, luminescence, 24 h; Potency, µM (doses to about 92.2 µM), for the others: at the top dose activity change, positive = activation, hits mostly activators; also: potency is read from the fitted curve at half-maximal effect; % of control where 0% means no effect; nearly all actives have a fitted effect of over 45% in size
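p53-null H1299 cells stably carrying temperature-sensitive p53-A138V and a BP100-luciferase reporter were pinned with compounds (4-point, 1:5 series) and held 24 hrs at 37 deg C. Luminescence was read 10 min after detection reagent.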
miR-21 reporter – qHTS Assay for Modulators of miRNAs and/orActivators of miR-21; Potency, µM (top dose mostly 38.3 µM), for the others: top-dose activity change, positive = activation, usual class: activators; 340,000 tested, under 10 active; HeLa miR-21 FLuc reporter, luciferase, 48 h;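 also: % of control where 0% means no effect; miR-21 action dims this reporter so a rising signal means less miR-21 action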
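HeLa cells endogenously expressing miR-21, stably carrying CMV-driven firefly luciferase with a downstream miR-21 binding site, 2000 cells/well. Titrations up to approximately 40 uM, 48 hours; luciferase luminescence read.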
Nrf2 inh – Nrf2 qHTS screen for inhibitors | A549 ARE-Fluc reporter, luciferase luminescence, 18-24 h | Potency, µM (series often up to 46 µM), for inactives: at the highest dose activity change, negative = inhibition, actives largely listed as inhibitors | actives 2.1% (n = 360,000) | AID 504444, 2011; also: potency is read from the fitted curve at half-maximal effect; % is scaled to controls: 0 for no effect and ±100 for the full control effect; nearly all actives have a fitted effect of over 60% in size
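Concentration-response testing used A549 ARE_Fluc cells at 5000 cells/well. Following an 18-24 h compound incubation, viability was read by fluorescence (Ex 405/Em 525) and luciferase output by luminescence.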
ClpP mod – qHTS Assay for Activators of ClpP. ATP-dependent Clp protease proteolytic subunit (Bacillus subtilis (strain 168)), P80244. purified B. subtilis ClpP, FRET peptide cleavage, 20 min. Potency, µM (titrated, usually from 57.5 µM), for inactives: top-dose activity change, negative = active. actives 1.9% (n = 340,000); active = well fitted falling curve with a large enough effect; inconclusive = small, poorly fitted or top-dose-only effect; inactive = no such curve, though single readings can be large or run the other way; also: potency is read from the fitted curve at half-maximal effect; the source files actives as falling curves though it sought activators and does not explain the sign; nearly all actives have a fitted effect of over 65% in size
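Buffer: 100 mM Tris/HCl pH8, 100 mM KCl, 0.05% low protease BSA, 2.5% glycerol, 0.01% Tween-20. ClpP 10 microg/mL final; 20 min RT; delta FRET normalized to ADEP and DMSO controls.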
Nrf2 activator – qHTS of Nrf2 Activators; AREc32 ARE-luciferase reporter (MCF7-derived line), luminescence, 24 h; Potency, µM (doses to about 46.1 µM), inactives show top-dose activation, most hits filed as activators; actives 0.31% (n = 410,000); AID 624171, 2012; also: potency is read from the fitted curve at half-maximal effect; % of control where 0% means no effect; nearly all actives have a fitted effect of over 65% in size
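Luciferase luminescence (Steady-Glo, 30 min at room temperature) served as the read-out of ARE activation in AREc32 cells treated with compounds for 24 hr at 37 deg C.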
* hit, by the source's call; ? = inconclusive; . = not tested or not shown; [ ] = dose if it differs, or a comment. Rows were chosen to be rich in hits. Some 3.7% of all compounds tested hit in one or more screens of this group. Unless noted, calls follow the shape of the dose curve; as a rule, active = well fitted curve in the direction sought with a large enough effect; inconclusive = small, poorly fitted or top-dose-only effect, or another doubt; inactive = no such curve, though single readings can be large; an effect the other way counts as inactive or inconclusive.

SMILES	A549 tox	p53 reactivator	miR-21 reporter	Nrf2 inh	ClpP mod	Nrf2 activator
Cc1cccc(OCC(=O)Nc2ccncc2)c1C	-7%	-18%	4%	7.3µM*	1%	0%
CN1CCN(C(CNC(=O)C(=O)Nc2cccc(Cl)c2)c2ccc3c(c2)OCO3)CC1 (stereo not given)	-3%	.	-17%	.	-2%	12%
COc1ccccc1NS(=O)(=O)c1ccc2oc(SCC(C)=O)nc2c1	-5%	4%	0%	?	.	3%
COc1ccc(C=O)cc1COc1ccc(NC(C)=O)cc1	0%	.	.	4%	.	.
CNc1ccc(C=C2C=CC=C2)cc1	.	.	.	.	-3%	.
O=C(NCc1ccccc1)C(CCc1ccccc1)n1c(=O)c(-c2cc3ccccc3[nH]2)nc2ccccc21 (stereo not given)	.	.	.	.	11%	.
CC1(C)Cc2[nH]c(=O)c(C#N)cc2CS1	-1%	-2%	-6%	4%	14µM*	0%
Cc1cccc(N2CCN(C(=O)CCC(=O)N3CC(C)Oc4ccccc43)CC2)c1C (stereo not given)	0%	.	29%	18µM*	2%	2%
O=C(c1ccc(OC2CCN(CCc3ccccc3)CC2)cc1)N1CCCC(CO)C1 (stereo not given)	0%	-2%	-2%	19%	1%	-1%
CCCCn1cc2c(c1-c1ccc(Br)cc1)c(=O)n(C)c(=O)n2C	-11%	.	23%	?	4%	4%
N#Cc1c(N)n(C2CCCCC2)c2nc3ccccc3nc12	-2%	12%	-17%	?	32µM*	-1%
Cc1ccc(CNC(=O)c2ccc(N3Cc4ccccc4Oc4ncccc43)s2)cc1	-5%	.	7%	-4%	?	5%
Cc1cccc(OCC(=O)Nc2ccc(-c3nc4ccccc4o3)cc2)c1C	-3%	.	-9%	21µM*	4%	5%
O=C(Nc1ncc2c(n1)-c1ccccc1OC2)c1ccc(Cl)cc1Cl	-2%	-5%	0%	-33%	35µM*	0%
CCOc1ccc(OCCC(=O)NNC(=O)c2ccncc2)cc1	0%	21%	.	9%	7.9µM*	4%
CN(C)S(=O)(=O)Oc1ccsc1C(=O)Nc1ccc(Br)cc1	?	3%	8%	21µM*	.	11%
CC(C(=O)N1CCCCC1)n1ncn2cccc2c1=O (stereo not given)	-5%	-11%	-1%	10%	28µM*	0%
O=C(CSc1nccn1Cc1ccc(F)cc1)Nc1ccc2c(c1)OCO2	4%	.	-6%	.	-2%	3%
CCN(CC)c1ccc(/C=C/c2ccc3ccccc3n2)cc1	.	.	.	.	-1%	.
CCc1ccc2[nH]c3nc(SCC(=O)NNC(=O)c4ccc(C(C)(C)C)cc4)nnc3c2c1	12µM*	-2%	-14%	?	-2%	-1%
CCO/C=N/Nc1nc(C(F)(F)F)nc2c1cnn2Cc1ccccc1	-19%	4%	7%	23µM*	-3%	0%
COc1ccc(CCNS(=O)(=O)c2cc3c4c(c2)C(C)C(=O)N4CCC3)cc1OC (stereo not given)	?	-5%	-4%	?	-2%	-1%
O=c1[nH]c(CN2CCN(S(=O)(=O)/C=C/c3ccccc3)CC2)nc2cc(Cl)ccc12	-20%	14%	22%	16µM*	.	0%
O=C(CNC(=O)c1ccc(Br)o1)NNC(=O)c1ccccc1	-10%	6%	.	7%	-6%	-1%
CC1(C)CC(=O)C2=C(C1)N=C1c3ccccc3C(=O)C1C2c1ccc(Cl)cc1 (stereo not given)	26µM*	-14%	21%	26µM*	2%	0%
SMILES	A549 tox	p53 reactivator	miR-21 reporter	Nrf2 inh	ClpP mod	Nrf2 activator
CC1CCN(C(=O)CSc2ccc(-c3ccc(F)cc3)nn2)CC1	-3%	2%	-8%	-18%	32µM*	4%
CCOC(=O)c1ccc(NS(=O)(=O)c2ccc(-c3cc(C)no3)cc2)cc1	-1%	.	-1%	-15%	0%	-1%
Cc1nc2ccc(NS(=O)(=O)c3ccc(F)cc3F)cc2s1	0%	2%	.	13µM*	-2%	0%
COc1ccc(NC(=O)c2cc3cc(OC)ccc3oc2=O)cc1	-6%	.	.	4%	0%	0%
O=C(NCc1ccccc1Cl)c1ccc2c(c1)NC(=O)C(CS(=O)(=O)Cc1ccc(Cl)cc1)N2 (stereo not given)	10%	.	-14%	.	4%	0%
Cc1csc2nc(NC(=O)c3ccccc3)sc(=O)c12	-1%	9%	-22%	?	0%	3.2µM*
Cc1ccc(Cn2c(CNS(=O)(=O)c3c(C)cc(C)cc3C)nc3cccnc32)cc1	-3%	.	4%	.	-3%	5%
Cc1cccc(N2CCN(C(=O)c3ccccc3SCC(=O)N3CCCC3)CC2)c1C	?	-1%	.	23µM*	-4%	4%
COC(=O)c1cc(=O)n(CCc2ccc(OC)c(OC)c2)c(=Nc2ccc(F)c(Cl)c2)s1	?	-3%	-8%	23µM*	0%	0%
COc1ccc(C2=C(C)C(N3CCC(C(=O)Nc4ccc(F)cc4C)CC3)=NS2(=O)=O)cc1	-1%	.	-2%	?	-5%	0%
CN(Cc1ccccc1)c1ncnc2sccc12	1%	-4%	6%	16µM*	.	3%
Cn1nc(C(C)(C)C)cc1NC(=O)C1(C)CCN1C(=O)CC(c1ccccc1)c1ccccc1 (stereo not given)	.	.	.	.	5%	4%
O=C1NC(c2cccc3ccccc23)Nc2ccccc21 (stereo not given)	?	.	.	?	?	4%
CCC(C(=O)Nc1cccc(C#N)c1)n1nc(-c2ccccc2)ccc1=O (stereo not given)	4%	.	7%	-3%	-12%	3%
COc1cc2c(cc1OC)/C(=C/c1ccc(N(C)C)cc1)C=C2	.	.	.	.	1%	.
Cc1ccc2c(CNC3CCC(C)CC3)c(C(=O)O)n(Cc3cccc(F)c3)c2c1 (stereo not given)	-19%	.	0%	-24%	-28%	0%
COc1ccc(CN(C(=O)c2ccco2)C2CCS(=O)(=O)C2)cc1 (stereo not given)	-2%	9%	-1%	11%	28µM*	0%
Cc1cccc2sc(NC(=O)C3CC3)nc12	-1%	9%	-27%	?	28%	?
NS(=O)(=O)c1ccc(Cc2ncc(C(F)(F)F)cc2Cl)s1	?	3%	-2%	21µM*	-1%	12%

From PubChem BioAssay
